The results in this text go back to ChEMBL document CHEMBL4513216, “Probing the Open Global Health Chemical Diversity Library for Multistage-Active Starting Points for Next-Generation Antimalarials” (ACS Infect Dis, 2020).

Molecules are shown by their SMILES. About 8,600 (12%) of roughly 69,000 compounds showed an effect of 50% or more. The sample as a whole holds a higher share of strong results than the screen did.

For the assay, the system named is Plasmodium berghei. Description: Screen against P. berghei liver stage (PbLuc), transformed with Luciferase, at 10uM. In kind it is functional, HepG2. Particulars: tested at 10 uM.
For the molecule `CCNC(=O)c1sccc1N(C)S(=O)(=O)c1ccc(Cl)cc1`, the INHIBITION is given as 26.7%.
With `O=C1NCCCCC1NC(=O)N1CCCc2ccccc21` (configuration not stated), the INHIBITION stood at 34.2%.
Turning to `O=C1CCCCCN1Cc1nc(C2(c3ccc(F)cc3)CCOC2)no1` (configuration not stated), the INHIBITION amounted to -26.8%.
As to `CC(C)C(=O)N1CCN(Cc2csc(-c3ccccn3)n2)CC1`, the INHIBITION was 47.4%.
Turning to `CN(Cc1ccco1)[C@@H]1CN(Cc2nccs2)C[C@@H]2CCCO[C@@H]21`, the INHIBITION amounted to 44.3%.
The value for `Cc1n[nH]cc1CNCC1(c2cccc(F)c2)CCOCC1` was -11.9%; that for `Cc1nccn1CCN(C)c1cc(C(C)C)nc2ccnn12` was 51.3%.
For the molecule `Cc1nn(C)c(N(C)C)c1CNCCC(=O)NC1CCCCC1`, the INHIBITION came to 49.8%.
Take `CC(C)n1ccnc1C1CCCN(c2cc(C(=O)NC3CC3)ccn2)C1` (configuration not stated): the INHIBITION is 31.2%.
Regarding `O=S1(=O)C[C@@H]2[C@H](C1)N(Cc1cc(F)cc(Cl)c1)CCN2CCO`, the INHIBITION worked out at 58.5%.
Regarding `COCc1ccccc1CNC(=O)CN1CCCC1c1noc(C)n1` (configuration not stated), the INHIBITION was determined as -1.05%.
For the molecule `CN1CC[C@H]2CN(C(=O)COCc3nc4cc(F)ccc4[nH]3)C[C@H]21`, the INHIBITION stood at 47.3%.
The value for `CN(C)CC(=O)N1C[C@@H]2CC[C@H](Oc3ccccc3)[C@@H]2C1` was -21.4%; that for `Cc1cc(C)n(-c2nc(C(=O)NCCS(=O)(=O)N3CCCCC3)cs2)n1` was 0.696%.
In the case of `Cc1nc(CO[C@@H]2CN(Cc3nccs3)[C@@H]3COC[C@@H]32)cs1`, the INHIBITION is recorded as -56.3%.
For `Cc1nccc(CN2CC[C@@]3(CCCN3Cc3ccccc3)[C@@H](O)C2)n1`, the INHIBITION is 39.7%.
As for `CN(Cc1cnn(C)c1)c1nccc(-c2cc(C(=O)O)ccn2)n1`, the INHIBITION was 33%.
The value for `CCN(CC)CCNC(=O)CCc1c(C)nn(-c2ccccc2Br)c1C` was 6.55%.
As for `Cc1cc(C)nc(NCCC(=O)Nc2ccc(Cn3cncn3)cc2)n1`, the INHIBITION came out at 55.1%.
Consider `O=C(NC1CC1)c1nc(COc2ccc3c(c2)OCO3)no1`, for which the INHIBITION was found to be 35.1%.
As to `Cc1nn(C)c(N(C)C)c1CNC1CCOc2c(Cl)cccc21` (configuration not stated), the INHIBITION came out at -17.7%.
Take `COC(=O)C(NC(=O)C1CC1)c1cc(F)ccc1F` (configuration not stated): the INHIBITION is 29.4%.
With `COC(=O)COn1c(OC)nc2ccccc2c1=O`, the INHIBITION amounted to 52.5%.
For the molecule `Cc1cc(C[S+]([O-])Cc2ccccc2F)on1` (configuration not stated), the INHIBITION is on record as 10.1%.
For `COc1ccc(CN2CCC3(CC2)CCN(c2cnn(C)c2)C3=O)cc1`, the INHIBITION is 43.9%.
For `CNC(=O)NC(=O)CN1CCc2c(Br)ccc(F)c2C1`, the INHIBITION stood at -34.8%.
Turning to `Cc1ccc(N2C[C@H](C)[C@]3(CCN(c4cccnc4)C3=O)C2)nn1`, the INHIBITION was 38.5%.
Take `CC(NCc1ccsc1)c1ccc(OCc2nccn2C)cc1` (configuration not stated): the INHIBITION is reported as 69.5%.
Consider `CN(C)C(=O)c1cccnc1SCc1ccccc1C#N`, for which the INHIBITION was found to be 1.61%.
For `COc1cccc(N2CC3(CCN(C(=O)NC(C)C)C3)CC2=O)c1` (configuration not stated), the INHIBITION was found to be -11.2%.
On to `COc1ccc2c(c1)sc(=NC(=O)CSCC(=O)Nc1nccs1)n2C`, for which the INHIBITION worked out at 51%.
Consider `CNc1ncc(CN2CCC(c3nnsc3S(C)(=O)=O)CC2)cn1`, for which the INHIBITION is reported as 21.9%.
`CCCC(=O)NCc1cc(Br)c(OC)c(OC)c1`: the INHIBITION is -26.1%.
Turning to `Cc1noc(C)c1CC(=O)N1CCCN(Cc2cscn2)CC1`, the INHIBITION worked out at 57.4%.
With `Cc1noc([C@H]2C[C@@H]3CCN(C(=O)N(C)C)C[C@H]3O2)n1`, the INHIBITION is given as 54.6%.
Take `CC(C(=O)NCc1ccc(N2CCCC2)nc1)n1cncn1` (configuration not stated): the INHIBITION is reported as 21.6%.
In the case of `O[C@H]1Cc2ccccc2[C@H]1Nc1ncccc1C(F)(F)F`, the INHIBITION came out at 56.3%.
Consider `O=C1CCCN1CCN1CCCCC1Cn1cncn1` (configuration not stated), for which the INHIBITION was -19.2%.
The value for `CC(C)c1nccn1-c1cccc(C2CCCN(C3CCCC3)C2)n1` (configuration not stated) was 35.3%.
As to `Cc1nc(CN2Cc3nccn3CC(CN3CCOCC3)C2)cs1` (configuration not stated), the INHIBITION is -40.1%.
As to `Cc1nc(COC[C@@H]2CC[C@H]3[C@H](CCN3c3ccccn3)O2)cs1`, the INHIBITION was -106%.
The value for `CCN(C(=O)CCc1ccccc1)C1CC(=O)NC1=O` (configuration not stated) was 9.4%; that for `CCOCCc1nc(Cc2ccccc2)n[nH]1` was 10.3%; that for `Cc1ccc2c(c1)[C@@H](CC(=O)N1CCN(C)CC1)CCO2` was -12.2%.
For `Cc1nc2c(c(NC(C)C)n1)CCN(C(=O)c1ccno1)CC2`, the INHIBITION worked out at 49.1%.
On to `CC(C)c1nc(CN2CCCCC2)cs1`, for which the INHIBITION is 47.9%.
For `Cc1ccc(C(=O)N(C)Cc2ccc3c(c2)OCO3)c(=O)[nH]1`, the INHIBITION was 17.8%.
For `Cc1nn(C)c(C)c1C1CCCN1c1ncnc2sccc12` (configuration not stated), the INHIBITION is listed as 70.5%.
On to `CC(C)n1ccnc1CN1CCCN(C(=O)c2cscn2)CC1`, for which the INHIBITION is listed as 54.9%.
For the molecule `CCc1oc(C(=O)N(C)Cc2nonc2C)cc1CN(CC)CC`, the INHIBITION is 35.7%.
Turning to `COc1cc(CNC(=O)c2cc(Cl)ccc2F)ccn1`, the INHIBITION was 11.4%.
`CCn1cc(NC(=O)NC(CO)Cc2c[nH]c3ccccc23)cn1` (configuration not stated): the INHIBITION was 32.3%.
Regarding `CC(C)S(=O)(=O)CC(=O)N(Cc1ccsc1)c1ccccc1`, the INHIBITION was 54.4%.
Turning to `Cn1c(CCC(=O)N2CCCC3(CNC(=O)O3)C2)nc2cccnc21` (configuration not stated), the INHIBITION is given as 22.5%.
In the case of `CCSc1cccc(NCc2cccnc2)c1`, the INHIBITION was found to be 85.2%.
As for `Cc1cn(Cc2ccc(F)c(F)c2)nc1N`, the INHIBITION is given as 70.8%.
On to `CC1N(CC2CC2)C(=O)COC12CCN(C(=O)c1ccncc1)CC2` (configuration not stated), for which the INHIBITION is 48.2%.
Turning to `COc1ncccc1CN1Cc2nccn2CC(Cn2cccn2)C1` (configuration not stated), the INHIBITION was determined as 24.9%.
On to `OCCN1CCC(Cc2nccs2)CC1`, for which the INHIBITION is listed as 13.955%.
For `Cc1c[nH]nc1C1CCCN(c2cnccn2)C1` (configuration not stated), the INHIBITION is given as 4.73%.
For `Cc1cccc(OCC(O)CN2CCC(c3ccn[nH]3)CC2)c1` (configuration not stated), the INHIBITION stood at 42%.
Regarding `Cc1ccc2c(c1)OC1(NC2=O)C(=O)N(C)c2ccccc21` (configuration not stated), the INHIBITION is listed as 31.6%.
As to `CN(C)C(=O)[C@@H]1C[C@H]2OCC[C@H]2N(CCOc2ccc(Cl)cc2)C1`, the INHIBITION is on record as -23.4%.
For the molecule `O=C(c1ccco1)N1CCCC2(C1)CN(c1nncs1)CCO2` (configuration not stated), the INHIBITION was 45.7%.
On to `NCCSc1nccc(-c2cnc(C3CC3)nc2-c2ccco2)n1`, for which the INHIBITION stood at 75.3%.
`Cc1ccc(S(N)(=O)=O)cc1C(=O)NC1CCCC1`: the INHIBITION is reported as 12.2%.
Consider `CCc1ccc(CN2CCNC(C(=O)N3CCN(C)CC3)C2)nc1` (configuration not stated), for which the INHIBITION is -14.1%.
